From PubChem BioAssay AID1159580 (chemical genetic matrix, 2015)
Several values for one entry are separate records, joined by “and”; a condition that tells them apart may be missing. Identical values can stand only once. The campaign covered roughly 5,500 compounds. About 2,000 (36%) were called active. About 18% were inconclusive and are not listed. Cut-off read from the data, not from the text of the source: active = normalized growth mostly below about 0.91 (no sharp cut-off); inconclusive = no clear call, values can overlap the other calls; inactive = mostly above about 0.92. This is one part of the list.

Experiment: chemical genetic growth profiling, strain panel (AID 1159580);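 note: tested at 20 µM; growth read once vehicle control cultures reached saturation at 30 °C; 1 = growth at the plate median or of vehicle wells; lower values mean less growth of the strain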
Settings: S. cerevisiae deletion strains, growth OD

Measured: normalized growth

COS(C)(=O)=O
inactive: locus YAL013W, strain DEP1, hits give low values 1 | locus YAL021C, strain ccr4, hits give low values 0.997 | locus YAL026C, strain drs2, hits give low values 1 | locus YAL030W, strain snc1, hits give low values 0.996 | locus YBL061C, strain skt5, hits give low values 0.992 | locus YBR009C, strain hhf1, hits give low values 1 | locus YBR021W, strain FUR4, hits give low values 1 | locus YBR023C, strain chs3, hits give low values 0.994 | locus YBR171W, strain sec66, hits give low values 0.978 | locus YBR229C, strain ROT2, hits give low values 1.01 | locus YBR231C, strain swc5, hits give low values 0.969 | locus YBR279W, strain paf1, hits give low values 1 | locus YCL011C, strain gbp2, hits give low values 1.02 | locus YCL016C, strain dcc1, hits give low values 1 | locus YCL029C, strain bik1, hits give low values 1.02 | locus YCL069W, strain vba3, hits give low values 1 | locus YCR088W, strain abp1, hits give low values 0.993 | locus YDL005C, strain med2, hits give low values 0.979 | locus YDL035C, strain GPR1, hits give low values 1.02 | locus YDL040C, strain nat1, hits give low values 0.993 | locus YDL074C, strain BRE1, hits give low values 0.986 | locus YDL101C, strain DUN1, hits give low values 1 | locus YDL134C, strain PPH21, hits give low values 1 | locus YDL185W, strain tfp1, hits give low values 1.01 | locus YDL192W, strain arf1, hits give low values 1.01 | locus YDR001C, strain nth1, hits give low values 0.997 | locus YDR069C, strain doa4, hits give low values 1.01 | locus YDR101C, strain arx1, hits give low values 1.01 | locus YDR137W, strain rgp1, hits give low values 1.02 | locus YDR150W, strain NUM1, hits give low values 1 | locus YDR159W, strain sac3, hits give low values 0.944 | locus YDR162C, strain NBP2, hits give low values 0.993 | locus YDR195W, strain ref2 0.948 | locus YDR297W, strain sur2, hits give low values 0.982 | locus YDR318W, strain mcm21, hits give low values 1.03 | locus YDR334W, strain swr1, hits give low values 0.988 | locus YDR335W, strain msn5, hits give low values 1 | locus YDR388W, hits give low values 1.01 | locus YDR392W, strain spt3, hits give low values 0.947 | locus YDR502C, strain sam2, hits give low values 0.994 | locus YEL003W, strain gim4, hits give low values 0.989 | locus YEL037C, strain rad23, hits give low values 1 | locus YEL061C, strain CIN8 (second series), hits give low values 0.998 | locus YEL061C, strain CIN8, hits give low values 1.01 | locus YER015W, strain faa2, hits give low values 1.02 | locus YER016W, strain bim1, hits give low values 0.98 | locus YER110C, hits give low values 1.02 | locus YER111C, strain swi4, hits give low values 0.998 | locus YER155C, strain BEM2 (second series), hits give low values 0.976 | locus YER155C, strain BEM2, hits give low values 1.01 | locus YER167W, strain BCK2, hits give low values 1.02 | locus YFR010W, strain ubp6, hits give low values 0.995 | locus YGL078C, strain dbp3, hits give low values 0.999 | locus YGL086W, strain mad1, hits give low values 1.02 | locus YGL167C, strain pmr1, hits give low values 0.997 | locus YGL173C, strain kem1, hits give low values 1 | locus YGL227W, strain vid30, hits give low values 0.978 | locus YGL240W, strain doc1, hits give low values 0.957 | locus YGL248W, strain PDE1, hits give low values 1 | locus YGL253W, strain hxk2, hits give low values 1 | locus YGR078C, strain PAC10, hits give low values 0.986 | locus YGR135W, strain pre9, hits give low values 0.966 | locus YGR229C, strain SMI1, hits give low values 0.993 | locus YGR252W, strain gcn5, hits give low values 1.02 | locus YHR013C, strain ard1, hits give low values 1 | locus YHR027C, strain rpn1, hits give low values 0.983 | locus YHR030C, strain SLT2, hits give low values 1.01 and 1 | locus YHR079C, strain IRE1 (second series), hits give low values 1.02 | locus YHR079C, strain IRE1, hits give low values 0.999 | locus YHR094C, strain hxt1, hits give low values 1.02 | locus YHR129C, strain ARP1, hits give low values 1.01 | locus YHR142W, strain chs7, hits give low values 1.01 | locus YHR200W, strain rpn10, hits give low values 1.02 | locus YIL066C, strain RNR3, hits give low values 1.04 | locus YIL073C, strain SPO22, hits give low values 1.09 | locus YIL125W, strain kgd1, hits give low values 1.02 | locus YIR030C, strain dcg1, hits give low values 1.02 | locus YJL092W, strain hpr5, hits give low values 1 | locus YJL095W, strain BCK1 (second series), hits give low values 0.995 | locus YJL095W, strain BCK1, hits give low values 1 | locus YJL115W, strain asf1, hits give low values 0.982 | locus YJL129C, strain trk1, hits give low values 0.971 | locus YJL134W, strain LCB3, hits give low values 1.01 | locus YJL154C, strain vps35, hits give low values 0.988 | locus YJL164C, strain tpk1, hits give low values 0.996 | locus YJL166W, strain qcr8, hits give low values 1 | locus YJL168C, strain set2, hits give low values 1.02 | locus YJL187C, strain SWE1 (second series), hits give low values 1 | locus YJL187C, strain SWE1, hits give low values 0.992 | locus YJR043C, strain POL32, hits give low values 1.03 | locus YJR066W, strain TOR1, hits give low values 0.974
